# About 83,000 compounds went through this panel and 20% of them were active in at least one assay; those are over-represented in the sample as a whole.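 Activity criterion: percent growth below 10, measured after cells in 96-well plates were exposed to a single compound concentration for 48 hours.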 A number with no mark means an inactive call. Calls of active or inactive are those of the source.
# Tests used:
# Assay in all cases: NCI-60 one-dose screen, 48 h (100 = growth as untreated, 0 = no growth, -100 = all killed)
# Details in all cases: 10 µM unless noted
# K-562 leukemia = tested on: K-562 leukemia
# MALME-3M melanoma = tested on: MALME-3M melanoma
# MDA-MB-231 breast = tested on: MDA-MB-231 breast
# RXF 393 renal = tested on: RXF 393 renal
# SF-295 CNS = tested on: SF-295 CNS
# SF-539 CNS = tested on: SF-539 CNS
# UACC-257 melanoma = tested on: UACC-257 melanoma
# M14 melanoma = tested on: M14 melanoma
# HCT-15 colon = tested on: HCT-15 colon
# HT29 colon = tested on: HT29 colon
# SNB-75 CNS = tested on: SNB-75 CNS
# U251 CNS = tested on: U251 CNS
# PC-3 prostate = tested on: PC-3 prostate
# SK-MEL-5 melanoma = tested on: SK-MEL-5 melanoma
# UACC-62 melanoma = tested on: UACC-62 melanoma
# LOX IMVI melanoma = tested on: LOX IMVI melanoma
# SK-MEL-28 melanoma = tested on: SK-MEL-28 melanoma
# SF-268 CNS = tested on: SF-268 CNS
# SNB-19 CNS = tested on: SNB-19 CNS
Compound,growth (K-562 leukemia),growth (MALME-3M melanoma),growth (MDA-MB-231 breast),growth (RXF 393 renal),growth (SF-295 CNS),growth (SF-539 CNS),growth (UACC-257 melanoma),growth (M14 melanoma),growth (HCT-15 colon),growth (HT29 colon),growth (SNB-75 CNS),growth (U251 CNS),growth (PC-3 prostate),growth (SK-MEL-5 melanoma),growth (UACC-62 melanoma),growth (LOX IMVI melanoma),growth (SK-MEL-28 melanoma),growth (SF-268 CNS),growth (SNB-19 CNS)
CO[C@@]12[C@@H]3NC3CN1C1=C(C(=O)C(N)=C(C)C1=O)[C@@H]2COC(N)=O (stereo not given in full),28.7%,-12% (active),67.5%,11.9%,5.61% (active),11.8%,-11.7% (active),2.4% (active),26.4%,-18.1% (active),2.19% (active),13.4%,41.8%,-96% (active),-15.9% (active),-50.2% (active),23%,–,–
O=C1C=CC(=O)N1c1cccc(N2C(=O)C=CC2=O)c1,104%,-36.4% (active),107%,-2.87% (active),102%,104%,96.8%,98.8%,23.1%,23.5%,96%,111%,99.9%,116%,109%,73.5%,108%,108%,147%
COCCn1c(Nc2ccc(C(=O)NO)cc2)nc2ccccc21,34.6%,30.6%,81.5%,39.1%,61.9%,62%,27.8%,51.6%,74.9%,44.1%,22.1%,61.4%,69.5%,47.4%,25.8%,73.6%,61.3%,82.3%,69.6%
Clc1ccccc1Nc1nnc(-c2ccncc2)s1,101%,109%,108%,107%,88.7%,108%,108%,104%,112%,105%,106%,103%,97.2%,97.7%,95.3%,110%,100%,105%,99.8%
CN(C)c1ccc(Nc2c3ccccc3nc3ccccc23)cc1,8.82% (active),-14% (active),43%,21.6%,-7.58% (active),17.5%,18.3%,18.5%,6.89% (active),8.13% (active),9.38% (active),23%,33%,9.1% (active),14.3%,-7.85% (active),26%,27.7%,28.4%
COc1ccc(Br)c2ccccc12,94.3%,121%,123%,109%,110%,109%,100%,101%,110%,110%,93.7%,114%,102%,107%,107%,101%,122%,108%,116%
CC(=O)c1cccc(Nc2ncnc3ccc(NC(=O)c4ccco4)cc23)c1,86.9%,97.8%,88.4%,80.6%,91.9%,103%,94.7%,87.4%,86.8%,82.9%,94.3%,98.1%,83.7%,70.4%,84.1%,92.5%,98.7%,–,93.6%
CCCCCCCCCCCCCCCCCC1=NC(C)(C)CN1C(C)(C)CO,-56.6% (active),-58.1% (active),-71.6% (active),-68.7% (active),54.3%,-45% (active),-41% (active),-100% (active),1.33% (active),-100% (active),-1.88% (active),-100% (active),-1.05% (active),-53% (active),-86.9% (active),-100% (active),-100% (active),-84.6% (active),37.2%
CC1CN(CCCOC(=O)Nc2ccc(Cl)cc2)CCN1C(C)(C)C (stereo not given),90.8%,102%,102%,126%,107%,125%,108%,99.7%,114%,104%,114%,108%,90%,97.6%,84.8%,91.9%,106%,106%,98.1%
CSCCC1NC(=O)C(C(C)=Nc2ccccc2)=C1O (stereo not given),124%,112%,109%,109%,97.7%,119%,113%,103%,117%,108%,88.6%,111%,92.7%,112%,101%,105%,110%,111%,116%
O=C(CSc1ccc(Cl)cc1)Nc1ccc(-c2nc3ccccc3s2)c(Cl)c1,34.3%,108%,93.8%,78.7%,22.3%,93.1%,84.5%,75.4%,39.6%,57%,79.1%,52.9%,30.9%,79%,58.4%,63.2%,108%,–,62.7%
COc1cc(/C=C2\C(=O)Nc3ccc(N(C)C)cc32)cc(OC)c1OC,21.8%,37.2%,24.3%,-45% (active),7.29% (active),10.3%,-11% (active),-3.91% (active),17%,9.36% (active),-17.1% (active),11.4%,35%,21.5%,-0.443% (active),32.8%,43.4%,–,36.2%
COc1cc(/C=C/C(=O)c2c(C)nc3ccccc3c2C)ccc1OCCCOc1cc2c(cc1OC)C(=O)N1CCC[C@H]1C=N2,-10.8% (active),-37.2% (active),-35.6% (active),-83.7% (active),-47.6% (active),-87% (active),-1.91% (active),–,-25.9% (active),-71.9% (active),-76.8% (active),-66.4% (active),-15.9% (active),-98.8% (active),-81.3% (active),-99.3% (active),-63.1% (active),-47.9% (active),-49.8% (active)
CCCCC(CCc1ccccn1)C(=O)c1ccccc1 (stereo not given),116%,119%,104%,109%,104%,107%,123%,108%,107%,109%,89.8%,114%,98.2%,103%,107%,96.5%,108%,122%,110%
CC(C)=CCC[C@H](C)c1ccc(C)c2c1OCN(CCO)C2,77.7%,89.5%,88.8%,52.4%,98.6%,88.2%,92.3%,90.9%,105%,68.7%,58.7%,85.1%,76.9%,81.2%,96.1%,100%,–,–,57.9%
CCCCCCCCCCCCCCCC1=NCC[N+]1(CCO)CCO,1.44% (active),108%,36.7%,34.9%,76.7%,73.3%,102%,7.86% (active),31.9%,12.4%,46.9%,39.4%,32.1%,89.6%,76.2%,5.42% (active),115%,–,97.6%

# — PubChem BioAssay (NCI)
